Tau fibril FP: inhibitors of human tau fibril formation; AID 1468; Potency, µM (doses to about 57.7 µM), without a hit: at the top dose activity, negative = inhibition, hits mostly inhibitors; K18 P301L tau heparin fibrillization, Alexa594 FP, 6 h; hit rate 0.39% among 280,000; active = well fitted curve in the direction sought with a large enough effect; inconclusive = small, poorly fitted or top-dose-only effect, or another doubt; inactive = no such curve, though single readings can be large; an effect the other way counts as inactive or inconclusive; note: nearly all actives have a fitted effect of over 55% in size
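Heparin (20 uM) drove fibril formation of recombinant tau K18 P301L, 15 uM unlabeled with 0.24 uM Alexa 594 label, for 6 hr at 37 C in 100 mM sodium acetate pH 7. Fluorescence polarization (555/632 nm) read 1 hr after 30 uM ThT.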
HPGD block: inhibitors of human 15-hydroxyprostaglandin dehydrogenase (HPGD). P15428. purified HPGD, NADH fluorescence kinetic, PGE2 substrate. Potency, µM, for the others: at the highest dose activity change, negative = inhibition, hits mostly inhibitors. hit rate 4.3% among 150,000
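20 nM HPGD preincubated 15 min at room temperature with compound in 50 mM Tris-HCl pH 8, 0.01% Tween 20. Started with 1 mM NAD+ and 30 uM prostaglandin E2; NADH fluorescence (360/450 nm) read 5 times over 30-s intervals, last minus first.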
Tau fluor cs: counter-screen for tau fibril formation inhibitors; Potency, µM (titrated, usually from 57.7 µM), without a hit: at the highest dose activity change, negative = decrease; tau K18 P301L Alexa594 fluorescence, heparin fibrillization; AID 1463; hit rate 0.93% among 280,000; active = well fitted curve in the direction sought with a large enough effect; inconclusive = small, poorly fitted or top-dose-only effect, or another doubt; inactive = no such curve, though single readings can be large; an effect the other way counts as inactive or inconclusive; note: nearly all actives have a fitted effect of over 55% in size
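Human tau K18 P301L (15 uM unlabeled, 0.24 uM Alexa 594-labeled) in 100 mM sodium acetate pH 7 with 20 uM heparin, 6 hr at 37 C. ThT 30 uM added, 1 hr ambient; Alexa 594 FP and total fluorescence read at 555/632 nm.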
ALDH1A1 inh: blocks purified human ALDH1A1 activity | P00352 | Purified ALDH1A1, NADH fluorescence, propionaldehyde substrate | Potency, µM (highest dose often 75.3 µM), for inactives: at the highest dose activity, negative = inhibition, most hits filed as inhibitors | hit rate 7.3% among 220,000 | AID 1030;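 note: plate controls were no enzyme wells and a reference inhibitor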
Target sequence (P00352 whole entry, looked up): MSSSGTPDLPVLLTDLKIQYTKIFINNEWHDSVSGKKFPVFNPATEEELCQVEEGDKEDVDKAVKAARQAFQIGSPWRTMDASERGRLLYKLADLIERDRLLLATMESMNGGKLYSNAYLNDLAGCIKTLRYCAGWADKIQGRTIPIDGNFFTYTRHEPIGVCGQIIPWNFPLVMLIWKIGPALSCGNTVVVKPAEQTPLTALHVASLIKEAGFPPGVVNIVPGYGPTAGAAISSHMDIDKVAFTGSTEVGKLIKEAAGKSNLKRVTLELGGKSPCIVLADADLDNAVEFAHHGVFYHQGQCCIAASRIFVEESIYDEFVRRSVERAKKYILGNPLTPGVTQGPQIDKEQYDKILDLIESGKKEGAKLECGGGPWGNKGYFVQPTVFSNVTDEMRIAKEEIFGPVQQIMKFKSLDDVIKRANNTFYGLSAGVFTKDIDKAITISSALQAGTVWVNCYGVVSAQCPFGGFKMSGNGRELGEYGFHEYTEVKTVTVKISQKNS
Tau fibril ThT: inhibitors of human tau fibril formation, thioflavin T binding | P10636 | recombinant tau K18 P301L (four-repeat tau fragment), heparin-induced fibrillization, ThT fluorescence | AID 1460 | Potency, µM (series often up to 57.4 µM), for the others: at the top dose activity, negative = inhibition, most hits filed as inhibitors | hit rate 2.1% among 270,000; active = well fitted curve in the direction sought with a large enough effect; inconclusive = small, poorly fitted or top-dose-only effect, or another doubt; inactive = no such curve, though single readings can be large; an effect the other way counts as inactive or inconclusive; note: nearly all actives have a fitted effect of over 55% in size
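Tau K18 P301L fragment (15 uM unlabeled plus 0.24 uM Alexa 594-labeled) in 100 mM sodium acetate pH 7 with compound, fibrillization induced by 20 uM heparin for 6 hr at 37 C. Thioflavin T (30 uM) added, fluorescence read after 1 hr (ex 450, em 510 nm).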
JMJD2E inh: blocks human JMJD2E demethylase activity. B2RXH2. JMJD2E catalytic domain, FDH-coupled NADH fluorescence (FDH is formaldehyde dehydrogenase). Potency, µM (highest dose often 57.1 µM), for the others: top-dose activity change, negative = inhibition, most hits filed as inhibitors. hit rate 1.6% among 230,000. AID 2147;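 note: 0% = wells with enzyme and -100% = buffer wells without enzyme; nearly all actives have a fitted effect of over 50% in size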
* marks the source's active call; other numbers are inactive results; u = inconclusive; x = no result shown; [ ] = dose if it differs, or a comment. Rows were chosen to be rich in hits. Some 9.9% of all compounds tested hit in one or more screens of this group. Unless noted, calls come from the whole dose curve; as a rule, active = well fitted inhibition curve with a large enough effect (not every such curve was filed as active); inconclusive = small, poorly fitted or top-dose-only effect, or another doubt; inactive = no such curve, though single readings can be large or run the other way. Unless noted, % is set by controls: 0 for no effect and ±100 for the full control effect; potency is the fitted concentration of half-maximal effect.

SMILES | Tau fibril FP | HPGD block | Tau fluor cs | ALDH1A1 inh | Tau fibril ThT | JMJD2E inh
CC(C)(C)c1cc(C#N)cc(Br)c1OP(=O)(Oc1c(Br)cc(C#N)cc1C(C)(C)C)c1ccccc1 | x | -9% | x | 14%[13.5 µM] | x | x
O=c1[nH]c(=O)n(Cc2ccc(F)cc2)c(O)c1C=NCCCN1CCOCC1 | 0% | -7% | 1% | 3% | -2% | 2%
CCOP(=O)(C1=C(O)C(=O)C(C(C)(C)C)=CC1=O)c1ccccc1 (configuration not stated) | u | x | -22% | u | 22µM* | -8%
COc1ccc(CCNCc2ccc(OC)c(OC)c2OC)cc1 | -4% | -5% | -5% | u | -5% | u
CCN(CC)c1ccc(NC(=O)c2cccc(C)c2)cc1S(=O)(=O)Nc1ccccc1OC | -14% | 13µM* | -29% | 14µM* | u | u
Cc1ccc(N2C(=O)NC(=O)/C(=C\C=C\c3ccco3)C2=O)cc1C | u | 10µM* | -14% | u | 13µM* | -11%
CCOC(=O)c1ccc(NC(=O)c2c(O)[nH]c(=O)[nH]c2=O)cc1 | -16% | 14µM* | -14% | u | u | u
Clc1cccc(/C=N\Nc2nccs2)c1 | 15% | -27% | 18µM*[quencher] | 1% | u | -2%
COCCN1C(=O)NC(=O)/C(=C\c2ccc(Br)cc2)C1=O | u | x | -6% | u | u | -10%
Cc1cccc(N2C(=O)NC(=O)/C(=C\c3cccn3-c3ccc(Cl)cc3)C2=O)c1 | -3% | u | -13% | -3% | u | 9%
O=c1c2cc(Cl)cc(Cl)c2nc(CN2CCOCC2)n1-c1ccccc1F | 3% | -16% | -1% | 14µM* | 2% | 2%
O=C(O)c1ccc[nH]c1=S | u | x | -17% | x | u | 18µM*
COc1ccc(C(=O)Nc2ccc3c(c2)N(C)C(=O)c2ccccc2S3)cc1OC | u | x | u | x | -12% | x
Oc1c(Br)c(Br)c(Br)c(Br)c1Br | x | 10µM* | x | u | x | x
ClC(Cl)(Cl)C(Cl)(Cl)Cl | x | -9% | x | 9% | x | x
CCCCc1ccc(C(=O)O)nc1 | -5% | 7% | -17% | 4% | u | 10µM*
CN1C(=O)C(=Cc2ccc(Sc3ccccc3)o2)C(=O)N(C)C1=O | -1% | x | u | u | u | 0%
COc1ccc(CCN(C)Cc2ccc(F)cc2F)cc1OC | 3% | -8% | 0% | u | -3% | u
Cn1c(O)c(C=Nc2ccccc2-c2ccccc2)c(=O)n(C)c1=O | -8% | x | -11% | x | x | -16%
Cc1ccc([N+](=O)[O-])cc1 | x | -16% | x | -3% | x | x
Cc1c(C(=O)c2cccc3ccccc23)c2cccc3c2n1[C@@H](CN1CCOCC1)CO3 | -11% | -1% | u | u | -20% | x
COC(=O)C(O)(c1ccc(NC(=O)Oc2ccccc2)cc1)C(F)(F)F (configuration not stated) | -3% | -1% | 4% | u | -12% | 3%
O=C1/C(=C/c2cc3c(cc2Cl)OCO3)N2CCC1CC2 | -8% | 22µM* | 0% | 13µM* | -3% | -3%
Cc1nnc(SCc2nc3ccccc3c(=O)n2-c2ccccc2Cl)n1N | -4% | -1% | -1% | 25µM* | -12% | -10%
O=C(C1CC(=O)N(C2CCCCCCC2)C1)N1CCC2(CC1)OCCO2 (configuration not stated) | -8% | -6% | -3% | 25µM* | -4% | -1%
CC(Cl)(Cl)Cl | x | -10% | x | -2% | x | x
COc1ccc(C(=O)N2CCOCC2)cc1S(=O)(=O)N1CCC(C)CC1 | -3% | -5% | 2% | 6% | 0% | 3%
COc1cc2c(cc1OC)-c1c(OC)c(OC)c(C=O)c3c1[C@H](C2)N(C)CC3 | u | u | u | u | 22µM* | u
